# Data published in PubChem BioAssay.
# Assay: binders of probe aHhip on microarray, primary screen, stem cell growth factor project, biochemical, small-molecule microarray, fluorescence 635/667 (AID 1087);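 further: score merges spot fluorescence at 667nm with spot signal to noise ratio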
# Settings: higher = more signal
row,SMILES,composite z-score
1,COc1ccc(NC(=O)O[C@H]2[C@H](OC(=O)c3cc4ccccc4[nH]3)[C@@H](OC(=O)c3cc4ccccc4[nH]3)[C@@H](OC)O[C@@H]2CO)cc1,0.21
2,C=C(CCCC)C(=O)CC[C@H](OC(=O)c1cccnc1)c1ccc(OCCO)cc1,-0.0994
3,C=CCN1C(=O)[C@]2(Cc3ccccc3)N=C(c3ccc(OCCCO)cc3)O[C@@H]2c2ccccc21,-0.0994
4,CC(=O)NCCCC[C@@H]1NC(=O)[C@H]2C[C@@H](C(=O)NCCCCCNC(=O)CS)[C@@H](c3ccc(O)cc3)N2C1=O,-0.175
5,C=CCC(OC(C)=O)[C@@H]1[C@@H](N(Cc2cc3ccccc3o2)C(=O)Cc2ccc(OC)cc2)c2cc(OCCCO)ccc2N1C(=O)c1ccc2ccccc2c1 (stereo not given in full),0.0505
6,CC(c1ccccc1)C(O)C1C=CC2C(=O)N(c3ccccc3)C(=O)C2N1Nc1ccccc1 (stereo not given),0.179
7,COc1ccc([C@H]2C[C@H]3C(Br)=C[C@@]2(CO)C(=O)[C@]32CO2)cc1,-0.175
8,COCCOC(=O)N1C(=O)[C@@]2(c3cc(C#CCCO)ccc31)[C@H](c1ccc(OCCO)cc1)N1[C@H](c3ccccc3)[C@H](c3ccccc3)OC(=O)[C@H]1[C@@H]2C(N)=O,-0.239
9,CCCCN1CC=CC23O[C@@H]4/C=C\CCCOC(=O)C4[C@H]2C(=O)N(CCCCCO)[C@@H]3C1=O (stereo not given in full),-0.249
10,NCCCCCCNC(=O)[C@H]1C[C@H]2C(=O)N[C@@H](Cc3ccccc3)C(=O)N2[C@H]1c1cccc(OCCO)c1,-0.0346
11,COc1ccc([Si](C)(C)[C@@H]2[C@@H](CCn3cc(CCO)nn3)O[C@]3(C(=O)N(Cc4cccc(N5C(=O)c6cccc7cccc5c67)c4)c4ccccc43)[C@H]2C)cc1,-0.189
12,CC(=O)Nc1cc(Br)ccc1C(=O)NCc1ccccc1,-0.226
13,CCCCCN1CC=CC23O[C@@H]4C=CCOC(=O)[C@@H]4[C@H]2C(=O)N(C(C)CO)[C@@H]3C1=O (stereo not given in full),-0.399
14,CCOC(=O)C1=C[C@@H](C(C)C)N(S(=O)(=O)c2ccc(C)cc2)[C@H]1c1ccccc1F,-0.305
15,CS(=O)(=O)CCOC(=O)C1=CC(CCCO)=CC(C2CC2)N(Cc2cc3c(cc2Br)OCO3)C=C1C(=O)OCCS(C)(=O)=O (stereo not given),-0.0754
16,Cc1c(NC(=O)/C(C#N)=C/c2cccc([N+](=O)[O-])c2)c(=O)n(-c2ccccc2)n1C,-0.0994
17,C=CCN1Cc2ccccc2[C@@H]2OC(c3ccc(OCCCO)cc3)=N[C@]2(CCS(=O)(=O)c2ccccc2)C1=O,-0.191
18,C=CCNC(=O)[C@@H]1[C@H]2C(=O)O[C@H](c3ccccc3)[C@H](c3ccccc3)N2[C@H](c2ccc(OCCO)cc2)[C@@]12C(=O)N(C(=O)OCCOC)c1ccc(C#CCC(C(=O)OC)C(=O)OC)cc12,0.386

row,SMILES,composite z-score
1,CN1C(=O)C2C=CC(C(O)C=Cc3ccc([N+](=O)[O-])cc3)N(Nc3ccccc3)C2C1=O (stereo not given),-0.132
2,COCCOC(=O)N1C(=O)[C@@]2(c3cc(C#CC4=CCCCC4)ccc31)[C@H](c1ccc(OCCO)cc1)N1[C@H](c3ccccc3)[C@H](c3ccccc3)OC(=O)[C@H]1[C@@H]2C(=O)N1CCc2cc(OC)c(OC)cc2C1,-0.0994
3,CC(C)CN1C(=O)[C@@]2(c3ccc([N+](=O)[O-])cc3)CC(=O)N(C3CCCCC3)[C@@H]2c2ccc(CO)cc21,-0.0994
4,C#CCN1[C@H](/C=C/C2CC2)[C@H](Cc2ccccc2)OC(=O)[C@@H]1Cc1ccccc1,0.0373
5,COc1ccccc1CN1C(=O)c2ccccc2[C@@]2(Cc3ccccc3N(CCCN(C)C)C2=O)[C@@H]1c1ccc(CO)cc1,-0.0645
6,COC(=O)[C@@]1(CCC(=O)OC(C)(C)C)N=C(c2ccc(OCCCO)cc2)O[C@H]1c1ccccc1,0.0505
7,O=C(O)[C@@]1(CCS(=O)(=O)c2ccccc2)N=C(c2ccc(OCCCO)cc2)O[C@H]1c1ccccc1,-0.0994
8,C=CCN(Cc1ccccc1)C(=O)C(c1cccs1)N(C(=O)/C=C\C(=O)O)c1ccc(CCOCCO)cc1 (stereo not given),-0.134
9,CC(C)NC(=O)[C@@H]1c2ccccc2C(=O)N(C(C)C)[C@H]1c1ccc(CO)cc1,-0.236
10,C=CCC(OC(C)=O)[C@@H]1[C@@H](N(Cc2ccc(-c3cccc(C(F)(F)F)c3)o2)C(=O)c2cccc3ccccc23)c2cc(OCCCO)ccc2N1C(=O)Cc1ccc2ccccc2c1 (stereo not given in full),-0.199
11,COc1ccc([Si](C)(C)[C@@H]2[C@@H](CCn3cc([C@H](O)c4ccccc4)nn3)O[C@]3(C(=O)N(Cc4cccc(N5CCC5=O)c4)c4ccccc43)[C@H]2C)cc1,-0.249
12,O=C(NCCN1CCOCC1)[C@@H]1c2ccccc2C(=O)N(Cc2cc(C(F)(F)F)cc(C(F)(F)F)c2)[C@H]1c1ccc(CO)cc1,-0.0994
13,C=C(CCCC)/C(=C/C[C@H](OC(C)=O)c1ccccc1OCCO)c1cnc2ccccc2c1,0.0505
14,COC(=O)[C@@]1(Cc2ccc(OC)cc2)[C@H]2c3cc(C(=O)N4CCCC4)n(CCc4ccc(O)c(O)c4)c3C[C@H]2CN1C(=O)c1ccccc1,-0.156
15,Cc1ccc(S[C@]2(C(=O)NCC(C)C)CC(=O)N(Cc3cc(C(F)(F)F)cc(C(F)(F)F)c3)[C@@H]2c2ccc(CO)cc2)cc1,0.0749
16,O=C(NC1CC1)[C@@H]1c2ccccc2C(=O)N(C2Cc3ccccc3C2)[C@H]1c1ccc(CO)cc1,1.38
17,O=C1OCCC=C[C@H]2OC34C=CCN(CCN5CCOCC5)C(=O)[C@H]3N(CCCCCO)C(=O)[C@@H]4C12 (stereo not given in full),-0.0994
